Experimental data from PubChem BioAssay.
A number with no mark means an inactive call. No rule for the calls is given here. Where a SMILES comes first, the peptide text is derived from it. The star is where a group is joined. Boc = CC(C)(C)OC(=O)*

biological target: Pantothenate synthetase (Mycobacterium tuberculosis (strain ATCC 25618 / H37Rv)) (UniProt P9WIL5); assay: Coupled enzyme confirmation of inhibitors against recombinant Mtb PanC (AID 375); conditions: coupled enzyme assay; at 10 µM, active compounds read high;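 also: 0% = full reaction with vehicle and 100% = no enzyme background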
Sequence (P9WIL5 whole entry, looked up): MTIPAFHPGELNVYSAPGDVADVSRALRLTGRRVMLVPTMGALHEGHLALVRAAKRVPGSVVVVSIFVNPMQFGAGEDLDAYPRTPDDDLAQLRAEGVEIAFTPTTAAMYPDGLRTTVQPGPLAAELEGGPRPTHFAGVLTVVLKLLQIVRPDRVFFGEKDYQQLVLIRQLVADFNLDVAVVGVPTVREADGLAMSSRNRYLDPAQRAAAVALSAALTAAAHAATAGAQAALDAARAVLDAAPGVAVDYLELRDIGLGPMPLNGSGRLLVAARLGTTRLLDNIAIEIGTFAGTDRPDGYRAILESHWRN

With O=C(CCCn1c(=S)[nH]c2cc3c(cc2c1=O)OCO3)N1CCN(c2ccccc2F)CC1 as the molecule, how does the inhibition read?
Its inhibition is 0%.

For O=c1c2ccccc2sn1-c1ccc(S(=O)(=O)N2CCCCC2)cc1, which inhibition is on record?
Its inhibition is 0%.

OCCNCC(O)Cn1ccc2ccccc21 (centres undefined) was tested. Which inhibition did it give?
Its inhibition is 2%.

With CCOC(=O)c1c(-c2cccs2)csc1NC(=O)CCCC(=O)O as the molecule, how does the inhibition read?
Its inhibition is 0%.

How did the inhibition turn out when COc1ccccc1N1C(=O)CCC1(C#N)c1ccccc1 (centres undefined) was run?
Its inhibition is 0%.

With CCS(=O)(=O)N1CCC(C(=O)NC2CCCCC2)CC1 as the molecule, how does the inhibition read?
The inhibition was 0%.

CCOC(=O)N1CCN(C(=O)CSc2ncnc3ccccc23)CC1 was tested. Which inhibition did it give?
Its inhibition is 0%.

With COc1cccc(NC(=O)CSc2nnnn2C(C)C)c1 as the molecule, how does the inhibition read?
Its inhibition is 6%.

With CCOc1ccccc1C1CC(=O)Nc2cc3c(cc21)OCO3 (centres undefined) as the molecule, how does the inhibition read?
Its inhibition is 0%.

For COc1ccc(Cn2c(-c3ccco3)nc3oc4ccccc4c(=O)c3c2=O)cc1, which inhibition is on record?
Its inhibition is 0%.

With COCCNC(=O)Cn1cc2c(n1)CCCCC2 as the molecule, how does the inhibition read?
Its inhibition is 1%.

CCOC(=O)CCC(=O)c1c(C)oc2ccc(OC)cc12 was tested. Which inhibition did it give?
The inhibition was 4%.

How did the inhibition turn out when Cc1ccnc(NC(=O)C2CCCN(S(=O)(=O)c3cnc[nH]3)C2)c1 (centres undefined) was run?
The inhibition was 0%.

With Cc1ccc(C(=O)/C=C/Nc2cccc(O)c2)cc1 as the molecule, how does the inhibition read?
The inhibition was 8%.

For CC(=O)NC(C)c1nc2ccccc2n1C(C)C (centres undefined), which inhibition is on record?
The inhibition was 6%.

How did the inhibition turn out when Cc1cc2ccccc2c(=O)n1CC(=O)N(C)c1ccc(F)cc1 was run?
Its inhibition is 0%.

Which inhibition does the source give for C=CCNC(=O)c1cc(-c2ccccc2O)on1 here?
Its inhibition is 0%.

With CCOC(=O)c1sc(NC(=O)CNC(=O)Cn2cnc3sc(C)c(C)c3c2=O)nc1C as the molecule, how does the inhibition read?
The inhibition was 0%.

For COc1cccc(-c2cc(C(=O)N3CCCc4ccccc43)no2)c1, which inhibition is on record?
Its inhibition is 0%.

O=C(COC(=O)c1cncc(Br)c1)NCCC1=CCCCC1 was tested. Which inhibition did it give?
The inhibition was 0%.

For COC(=O)Cc1csc(N)n1, which inhibition is on record?
Its inhibition is 0%.

With CCCCN1C(=O)C2C(C(=O)Nc3cccc(OC)c3)C3C=CC2(O3)C1C(=O)NC1CCCCC1C (centres undefined) as the molecule, how does the inhibition read?
Its inhibition is 0%.

With O=C(c1sc2ccccc2c1Cl)N(Cc1cccs1)C1CCS(=O)(=O)C1 (centres undefined) as the molecule, how does the inhibition read?
Its inhibition is 0%.

With N#CC1=C(SCc2ccccc2)NC(=O)C(C#N)C12CCCC2 (centres undefined) as the molecule, how does the inhibition read?
Its inhibition is 2%.

With CC(Sc1nnnn1-c1ccccc1)C(=O)Nc1ccc(Cl)cn1 (centres undefined) as the molecule, how does the inhibition read?
Its inhibition is 2%.

Which inhibition does the source give for Cc1cn([C@H]2C[C@H](N=[N+]=[N-])[C@@H](CO)O2)c(=O)[nH]c1=O here?
Its inhibition is 0%.

For CC(C)CC(NC(=O)OC(C)(C)C)C(=O)NC(C(=O)NC(C)C(N)=O)C(C)C (stereo not drawn) (Boc-Leu-Val-Ala-NH2; configuration not given here), which inhibition is on record?
Its inhibition is 16%.

For CCC(=O)Oc1ccc(/C(CC)=C(\CC)c2ccc(OC(=O)CC)cc2)cc1, which inhibition is on record?
Its inhibition is 0%.

How did the inhibition turn out when COc1ccc(CC(=O)Nc2cc(Cl)ccc2O)cc1 was run?
The inhibition was 5%.

How did the inhibition turn out when Clc1ccc2nc(N3CCCCC3)[nH]c2c1 was run?
The inhibition was 3%.

How did the inhibition turn out when CC(C)(C)c1ccc(-c2nnc(SCCC#N)n2C2CCCC2)cc1 was run?
The inhibition was 0%.

For Cn1c(Cc2ccccc2)nnc1SCC(=O)NC1CCCCC1, which inhibition is on record?
The inhibition was 0%.

With CCOc1ccc(N2CC(C(=O)NCCc3ccc(OC)c(OC)c3)CC2=O)cc1 (centres undefined) as the molecule, how does the inhibition read?
Its inhibition is 0%.

CCOc1ccc(S(=O)(=O)NCC2CCCO2)c2cccnc12 (centres undefined) was tested. Which inhibition did it give?
Its inhibition is 0%.

Which inhibition does the source give for c1ccc2c(c1)CNc1ccccc1C2 here?
The inhibition was 0%.

Which inhibition does the source give for O=C(CCCCCn1c(=O)[nH]c2ccsc2c1=O)N1CCCCC1 here?
Its inhibition is 5%.

CCOC(=O)N1CCC(N2C(=O)c3ccccc3C2Nc2ccc3c(C)cc(=O)oc3c2)CC1 (centres undefined) was tested. Which inhibition did it give?
The inhibition was 4%.

For CC(=O)OCC(=O)[C@@]1(O)CC[C@H]2[C@@H]3CCC4=CC(=O)C=C[C@]4(C)[C@H]3[C@@H](O)C[C@@]21C, which inhibition is on record?
Its inhibition is 0%.

For Cc1cccc(NC(=O)c2ccccc2O)c1C, which inhibition is on record?
Its inhibition is 0%.
